High-throughput results as filed in PubChem.
VACV Venus inh: vaccinia inhibition (Venus reporter) | hit rate 0.46% among 330,000 | AID 720580 | Vaccinia virus Venus reporter expression, fluorescence | Potency, µM (highest dose often 36.5 µM), inactives show at the highest dose activity change, negative = inhibition, usual class: inhibitors; calls by dose curve; tested in A549 cells; also: % is scaled to controls: 0 for no effect and ±100 for the full control effect; nearly all actives have a fitted effect of over 30% in size
Marburg entry inh: blocks Marburg virus binding to or entry into cells | hit rate 1.8% among 300,000 | Marburg virus pseudotyped entry inhibition, cell reporter | Potency, µM (top dose mostly 37.8 µM), for the others: at the top dose activity change, negative = inhibition, actives largely listed as inhibitors; calls by dose curve; tested in HEK293 cells; also: % is scaled to controls: 0 for no effect and ±100 for the full control effect
HCV inh: HCV inhibition; Huh7.5.1 HCVcc-Cre infection, luciferase reporter, 44 h; AID 651820; Potency, µM (doses to about 41.8 µM), for inactives: at the highest dose activity change, negative = inhibition, usual class: inhibitors; hit rate 3.4% among 340,000; also: % is scaled to controls: 0 for no effect and ±100 for the full control effect
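After 44 h co-culture of compound, cells and HCVcc-Cre (~0.5 moi), substrate is added for 15 min at room temperature and luciferase measured over 15 sec. Cells were seeded at 1,000/well and pre-cultured 4 h.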
LASV entry inh: Lassa virus entry inhibition; Lassa virus pseudotype entry inhibition, cell reporter; Potency, µM (doses to about 37.9 µM), for the others: at the top dose activity change, negative = inhibition, actives largely listed as inhibitors; hit rate 1.2% among 300,000; AID 540256; calls by dose curve; tested in HEK293 cells; also: % is scaled to controls: 0 for no effect and ±100 for the full control effect; nearly all actives have a fitted effect of over 50% in size
FMDV antiviral: antivirals against foot and mouth disease virus; FMDV antiviral cell-based qHTS; Potency, µM (series often up to 57.9 µM), for inactives: at the top dose activity change, negative = inhibition, most hits filed as inhibitors; hit rate 1.2% among 410,000; AID 1159524; calls by dose curve; tested in HEK293T cells; also: read-out not given here; % is scaled to controls: 0 for no effect and ±100 for the full control effect; nearly all actives have a fitted effect of over 45% in size
Vaccinia mCherry: vaccinia inhibition (mCherry reporter) | Vaccinia virus mCherry reporter infection, fluorescence | Potency, µM (highest dose often 36.5 µM), inactives show top-dose activity change, negative = inhibition, hits mostly inhibitors | hit rate 0.63% among 310,000; calls by dose curve; tested in A549 cells; also: % is scaled to controls: 0 for no effect and ±100 for the full control effect; nearly all actives have a fitted effect of over 35% in size
HCV confirm: HCV inhibition, cherry-pick confirmation. Potency, µM (titrated, usually from 41.8 µM), inactives show at the top dose activity, negative = inhibition, actives largely listed as inhibitors. HCVcc-Cre infectious virus cell assay, luciferase, inhibition. shares compounds with HCV inh. hit rate 78% among 640. AID 720575; also: nearly all actives have a fitted effect of over 80% in size
HCV host tox: toxic to HCV host cells, flagging false HCV inhibitors; HCV host cell line cytotoxicity counterscreen; Potency, µM (titrated, usually from 41.8 µM), for inactives: top-dose activity change, negative = cytotoxicity, actives largely listed as inhibitors; shares compounds with HCV inh; hit rate 22% among 640;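 also: 44 h compound exposure; % is scaled to controls: 0 for no effect and ±100 for the full control effect; nearly all actives have a fitted effect of over 55% in size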
* marks the source's active call; other numbers are inactive results; i = inactive; ? = inconclusive; · = not tested or not shown; [ ] = remark or other dose. This is a sample that favours compounds with a hit; in the whole collection about 5.3% have one here. Unless noted, calls follow the shape of the dose curve; as a rule, active = well fitted curve in the direction sought with a large enough effect; inconclusive = small, poorly fitted or top-dose-only effect, or another doubt; inactive = no such curve, though single readings can be large; an effect the other way counts as inactive or inconclusive. Potency is read from the fitted curve at half-maximal effect.

SMILES	VACV Venus inh	Marburg entry inh	HCV inh	LASV entry inh	FMDV antiviral	Vaccinia mCherry	HCV confirm	HCV host tox
Clc1ccc(OCc2nc3ccccc3n2Cc2ccccc2)c(Cl)c1	1.8%	·	·	13.8%[46.1 µM]	42.6%	-6.6%	·	·
O=c1c2cc(NC(=S)NCCN3CCCCCC3)ccc2nc2n1CCCCC2	-3.3%	?	?	?	-22.4%	-11.2%	·	·
CN1CCN(c2ccc([N+](=O)[O-])c3no[n+]([O-])c23)CC1	?	0.562µM*	2.24µM*	0.316µM*	5.01µM*	?	22.3µM*	22.3µM*
COc1ccc(-c2noc(=O)n2Cc2ccccc2Cl)cc1	-12.1%	?	10.2%	-18.1%	-8.1%	i	·	·
CCN(CC)c1ccc2cc(-c3nc4ccccc4n3C)c(=O)oc2c1	?	36.8%	?	-1.4%	41.2%	?	·	·
Oc1ccc(CN2CCN(c3ccccc3)CC2)c2cccnc12	-22.4%	?	7.94µM*	?	-21.5%	-27.3%	7.05µM*	22.3µM*
Cc1noc(C)c1COC(=O)c1ccc(F)c(S(=O)(=O)N2CCCCC2)c1	·	-27.1%	?	3.9%	0.0%	·	28µM*	-35.8%
COc1ccc(CCNC(=O)c2cc3c(=O)n4ccccc4nc3n(C3CCCCC3)c2=N)cc1	·	·	7.94µM*	·	?	·	14.1µM*	-10.5%
COc1ccc(NC(=O)Nc2cccc(Cl)c2Cl)c(OC)n1	22.7%	?	2.82µM*	-9.0%[46.1 µM]	17.2%	16.1%	?	17.1%
Cc1ccc2sc(N(CCCN(C)C)C(=O)c3ccc(Br)s3)nc2c1C	-17.7%	14.6µM*	7.08µM*	?	-22.8%	?	?	-28.0%
COc1cc2ccccc2cc1C(=O)Nc1ccccc1N1CCCC1	-6.1%	?	?	5.0%	-13.4%	-26.6%	14.1µM*	-84.5%
O=C(c1ccc(Cn2cnnn2)cc1)N1CCOc2ccc(C(O)C3CCCCC3)cc2C1 (centres undefined)	-7.9%	·	·	·	-24.7%	-18.5%	·	·
COc1ccccc1-c1cc(C(F)(F)F)nc(S(=O)(=O)CCCC(=O)Nc2ccccc2F)n1	-14.5%[7.34 µM]	?	·	?	?	-22.6%[7.34 µM]	·	·
CCCCCCCCn1ccc(=N)cc1	-11.7%	?	0.891µM*	?	?	-14.9%	1.77µM*	2.23µM*
CC1=C(C)CC2C(C1)C(=O)c1ccc(Br)cc1S2(=O)=O (centres undefined)	-9.8%	·	4.5%	·	-24.4%	?	·	·
CCOc1ccc(C2CC(=O)c3c([nH]c(C(=O)OCCOc4ccccc4)c3C)C2)cc1 (centres undefined)	?	-1.3%[46.1 µM]	·	?	-23.2%	-17.4%	·	·
CSCc1cc(N2CCCC2)nc(-c2ccccc2)n1	-6.9%	2.7%[46.1 µM]	?	-1.8%	-9.3%	-11.2%	·	·
Cc1noc(C)c1CSCC(=O)Oc1ccc(N(C)S(=O)(=O)c2ccccc2)cc1	-2.3%	4.7%	17.1%	-5.1%	-7.5%	-12.0%	·	·
O=C(CNC(=O)C(c1ccccc1)c1ccccc1)OCC(=O)c1ccc2ccccc2c1	-9.0%	·	·	·	·	4.7%	·	·
COc1ccc(OC)c2c(/C=C/c3ccc(N(C)C)cc3)ccnc12	6.0%	·	·	·	·	-15.6%	·	·
Cc1ccc(SC[C@H](C)CN2CC[C@H](NC(=O)OCc3ccccc3)CCC2=O)cc1	-13.9%	·	-13.9%	·	-24.5%	i	·	·
Cc1ccc(S(=O)(=O)N2CCCCC2)cc1NC(=O)Nc1ccc(Cl)cc1Cl	-28.2%	·	-1.8%	·	?	-6.4%	·	·
CCCCc1nn2c(=O)cc(COC(=O)c3ccccc3NC(=O)c3cccs3)nc2s1	-10.6%	·	·	31.5%[46.1 µM]	-1.1%	-20.6%	·	·
CN(C)c1ccc(/C=C2\C=Cc3ccccc32)cc1[N+](=O)[O-]	-7.1%	·	·	·	·	i	·	·
O=C(Nc1ccc(-c2noc(COc3ccccc3Cl)n2)cc1)c1ccco1	-28.6%	?	?	?	3.2%	·	7.05µM*	-26.7%
SMILES	VACV Venus inh	Marburg entry inh	HCV inh	LASV entry inh	FMDV antiviral	Vaccinia mCherry	HCV confirm	HCV host tox
COc1ccc(-c2csc3ncnc(N4CCN(c5ccccc5Cl)CC4)c23)cc1	-20.0%	?	?	-12.6%	?	-22.3%	·	·
COC(=O)c1c(C(=O)OC)c2cccc3cc(-c4ccccc4)c4ccc1c4n32	-10.1%	1.5%	1.78µM*	0.8%	-12.5%	·	5.6µM*	?
O=C1S/C(=C\C=C\c2ccco2)C(=O)N1c1ccccc1	-13.3%	?	2.1%	?	9.7%	-10.1%	·	·
Cc1ccc(OCCCCNC2CCCC(C)C2C)c(C)c1 (centres undefined)	10µM*	11.2µM*	7.94µM*	?	-17.2%	?	25µM*	?
COc1ccc(OC)c(C2CC(=O)c3c([nH]c(C(=O)OCc4ccc(C)cc4)c3C)C2)c1 (centres undefined)	-25.8%[7.34 µM]	?	·	-10.5%[46.1 µM]	0.0%	-5.5%[7.34 µM]	·	·
COc1cc(CN2CCC3(CC2)c2ccccc2[C@@H](NC(=O)c2ccccc2OC)[C@@H]3O)ccc1F	-23.8%	·	·	·	?	-23.0%	·	·
COc1ccc(/C=C/c2nccc3c2[nH]c2ccccc23)cc1	-9.0%	·	·	·	·	17.4%	·	·
CCOc1ccc2nc(N/C(N)=N/C(=S)Nc3cccc(C)c3)nc(C)c2c1	-13.5%	-0.1%	5.62µM*	1.5%	-20.3%	-6.8%	7.91µM*	-18.6%
Cc1ccc(C(=O)c2cc([N+](=O)[O-])ccc2N2CCCCC2)c(C)c1	?	?	?	?	?	?	?	-39.3%
CCN(c1ccccc1)S(=O)(=O)c1ccc(F)cc1	-9.1%	8.7%	10.0%	19.8%[14.3 µM]	0.9%	-9.0%	·	·
Clc1ccc2c(c1)C(OC1CN3CCC1CC3)c1ccccc1CS2 (centres undefined)	?	?	10µM*	?	?	?	15.8µM*	?
c1cc2c(cc1C1CCCCC1)c1c3n2CCCNC3CCC1 (centres undefined)	?	?	3.55µM*	?	0.0%	1.4%[1.46 µM]	28µM*	31.5µM*
CCCc1cnc2c(c1SCC(=O)Nc1ccccc1F)c(=O)n(C)c(=O)n2C	-3.7%	·	·	-1.6%[46.1 µM]	-8.5%	-12.5%	·	·
CCN(CC)CCOc1ccc(Br)cc1	-6.2%	3.0%	?	0.8%	·	i	·	·
Oc1ccc(C[C@H]2CNC(=S)N2CC2CCCN2C[C@H](Cc2ccc(O)cc2)N2C[C@H](Cc3ccccc3)N(CC3CCCCC3)C2=S)cc1 (some centres undefined)	?	·	2.51µM*	·	-28.1%	-29.6%	8.87µM*	-18.9%
Cc1csc2c(N3CCN(S(=O)(=O)c4ccc(Cl)cc4)CC3)ncnc12	-9.0%	?	13.6%	2.0%[46.1 µM]	-27.9%	-15.5%	·	·
